# In PubChem BioAssay (NCATS):
# Inconclusive results are not listed. A call without a number means that no potency is given here. Active and inactive are the calls of the source. Calls follow the shape of the dose curve; as a rule, active = well fitted inhibition curve with a large enough effect; inconclusive = small, poorly fitted or top-dose-only effect; inactive = no such curve, though single readings can be large or run the other way.
# Test: S16 Schwann cell PMP22 intronic element firefly luciferase assay (AID 624032); also: nearly all actives have a fitted effect of over 30% in size
# Details: S16 rat Schwann cells, PMP22 element FLuc, 24 h; series mostly up to 57.5 µM
# Excerpt: Charcot-Marie-Tooth-Association [CMTA]
# National Center for Advancing Translational Sciences [NCATS]
# Charcot-Marie-Tooth (CMT) disease was first characterized by Jean-Martin Charcot and Pierre Marie in France and, independently, by Howard Henry Tooth in England in 1886. CMT is one of the most common inherited neurological diseases, affecting approximately 1 in 2,500 Americans. […] The most prevalent type of CMT is known as CMT1A and caused by a duplication of the PMP22 gene which leads to over-expression of this protein. PMP22 is a glycosylated intrinsic membrane protein accounting for 2-5% of the myelin protein content, and its over-expression results in demyelination and subsequently axonal loss.
# A pair of cellular transcription-based assays was developed in the S16 rat Schwann cell lines (Hai, M., et al., 2002) stably transfected with orthogonal reporters - firefly luciferase (Fluc) and beta-lactamase (beta-Lac) - whose expression is driven by an intronic regulatory element of the PMP22 gene (Jones, E.A., et al., 2011) to recapitulate endogenous expression of PMP22. The current assay employs Fluc to report on PMP22 expression. A comprehensive library of approved drugs, the NCGC Pharmaceutical Collection (Huang, R., et al., 2011), was screened in the cross-validating platform of the orthogonal reporter assays to identify drug modulators inhibitory towards PMP22 expression.
# A set of counter-screens was devised to address non-specific activity of the library. An ATP-dependent CellTiter-Glo assay (developed by Promega Corp) was utilized to control cell viability. In addition, biochemical Fluc enzyme assay was performed to assess direct inhibition of the Fluc enzymatic activity.
# Hai, M., Muja, N., DeVries, G.H., Quarles, R.H. and Patel, P.I. Comparative analysis of Schwann cell lines as model systems for myelin gene transcription studies. J Neurosci Res, 2002. 69(4): pp 497-508
# Huang, R., Southall, N., Wang, Y., Yasgar A., Shinn P., Jadhav, A. , Nguyen, D.-T. and Austin, C.P., The NCGC pharmaceutical collection: a comprehensive resource of clinically approved drugs enabling repurposing and chemical genomics. Sci Transl Med, 2011. 3(80): p. 80ps16.
# S16 Schwann cell PMP22 intronic element firefly luciferase assay
# The FLuc-expressing S16 cells were seeded in white solid 1536-well plates at between 500-750 cells/4uL in DMEM medium containing 10% FBS, w/o phenol red. After overnight incubation at 37 degree Celsius/5% C02, 23 nL of compounds or DMSO were delivered to each well using a pin tool, followed by 24h-incubation at 37 degree Celsius/5% C02. Then 4 uL ONE-Glo luminescent substrate mix (Promega) was added to each well. Luminescence was measured on a ViewLux plate reader (Perkin Elmer). The % activity was determined by normalizing to the average readings of PTC124 (a positive control) - treated cells relative to DMSO-treated cells (0% Activity). The concentration-effect curves were then classified based on curve quality (r2), response magnitude and degree of measured activity.
# Potency is read from the fitted curve at half-maximal effect.
row,SMILES,Potency
1,COc1cc2c(cc1OC)C(c1ccccc1)CN(C)CC2 (stereo not given),inactive
2,CC(/C=C1\SC(=S)N(CC(=O)O)C1=O)=C\c1ccccc1,inactive
3,Oc1ccc(/C=C\c2cc(O)cc(O)c2)cc1,inactive
4,C[C@@]12C(=O)OC(=O)[C@]1(C)[C@H]1CC[C@@H]2O1,0.616 µM (active)
5,COc1ccc(CCNC[C@@H](O)c2ccc(O)cc2)cc1OC,inactive
6,CC(C)(C)[C@]1(O)CCN2CC3c4ccccc4CCc4cccc(c43)[C@@H]2C1 (stereo not given in full),36.1 µM (active)
7,CN=C(N)NCCCC(N)C(=O)O (stereo not given),inactive
8,CN1C(=O)CCC1c1cccnc1 (stereo not given),inactive
9,C=C1CCC2[C@](C)(CO)C(O)CC[C@]2(C)C1C/C=C1/C(=O)OCC1O (stereo not given in full),14.4 µM (active)
10,CO[C@H]1/C=C/O[C@@]2(C)Oc3c(C)c(O)c4c(O)c(c(/C=N\N5CCN(C6CCCC6)CC5)c(O)c4c3C2=O)NC(=O)/C(C)=C\C=C\[C@H](C)[C@H](O)[C@@H](C)[C@@H](O)[C@@H](C)[C@H](OC(C)=O)[C@@H]1C,10.2 µM (active)
